# Assay results as given in the supplement of paper PMC8728848.
# Many of the other results were omitted from the sample, so the strongest signals are more common in it than they were.
# How the values were obtained:
# Test in all cases: glycan array binding signal (z-score within array); higher = stronger binding
# Settings in all cases: glycan notation: IUPAC condensed, linker removed
# [1] = biological target: Fuc(a1-2)Gal(b1-3)GalNAc(b1-3)Gal
# Outline: (§1)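 Glycan array data came from 3228 arrays in the Consortium for Functional Glycomics database, and only arrays with an available protein sequence were kept. Glycan names were put into IUPAC-condensed notation, and columns mapping to the same glycan were averaged. The binding signal is a within-array Z-score, averaged across arrays of one protein sequence run at different concentrations or buffers and across linkers. A negative Z-score can be read as non-binding.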
# [2] = biological target: Fuc(a1-2)Gal(b1-3)[Fuc(a1-4)]GlcNAc
# Outline: as §1
# Fuc(a1-2)Gal(b1-4)Glc = biological target: Fuc(a1-2)Gal(b1-4)Glc
# Outline: as §1
# [3] = biological target: Fuc(a1-2)Gal(b1-4)GlcNAc(b1-3)Gal(b1-4)GlcNAc(b1-3)Gal(b1-4)GlcNAc
# Outline: as §1
# [4] = biological target: Fuc(a1-2)[Gal(a1-3)]Gal(b1-3)GlcNAc(b1-6)GalNAc
# Outline: as §1
# [5] = biological target: Fuc(a1-3)[Gal(b1-4)]Glc6S
# Outline: as §1
# [6] = biological target: Fuc(a1-3)[Gal(b1-4)]GlcNAc(b1-2)Man(a1-3)[Fuc(a1-3)[Gal(b1-4)]GlcNAc(b1-2)Man(a1-6)]Man(b1-4)GlcNAc(b1-4)[Fuc(a1-6)]GlcNAc
# Outline: as §1
# [7] = biological target: Fuc(a1-3)[Gal(b1-4)]GlcNAc(b1-6)GalNAc
# Outline: as §1
# Gal(b1-3)Gal(b1-4)GlcNAc = biological target: Gal(b1-3)Gal(b1-4)GlcNAc
# Outline: as §1
# [8] = biological target: Gal(b1-4)GlcNAc(b1-2)Man(a1-6)Man(b1-4)GlcNAc(b1-4)GlcNAc
# Outline: as §1
# [9] = biological target: Gal(b1-4)GlcNAc(b1-3)Gal(b1-4)GlcNAc(b1-2)[Gal(b1-4)GlcNAc(b1-3)Gal(b1-4)GlcNAc(b1-6)]Man(a1-6)[Gal(b1-4)GlcNAc(b1-3)Gal(b1-4)GlcNAc(b1-2)Man(a1-3)]Man(b1-4)GlcNAc(b1-4)GlcNAc
# Outline: as §1
# [10] = biological target: Gal(b1-4)GlcNAc(b1-3)Gal(b1-4)GlcNAc(b1-2)[Gal(b1-4)GlcNAc(b1-3)Gal(b1-4)GlcNAc(b1-6)]Man(a1-6)[Gal(b1-4)GlcNAc(b1-3)Gal(b1-4)GlcNAc(b1-2)Man(a1-3)]Man(b1-4)GlcNAc(b1-4)[Fuc(a1-6)]GlcNAc
# Outline: as §1
# [11] = biological target: Gal(b1-4)GlcNAc(b1-3)Gal(b1-4)GlcNAc(b1-3)Gal(b1-4)GlcNAc(b1-3)Gal(b1-4)GlcNAc(b1-3)Gal(b1-4)GlcNAc(b1-2)Man(a1-3)[Gal(b1-4)GlcNAc(b1-3)Gal(b1-4)GlcNAc(b1-3)Gal(b1-4)GlcNAc(b1-3)Gal(b1-4)GlcNAc(b1-3)Gal(b1-4)GlcNAc(b1-2)Man(a1-6)]Man(b1-4)GlcNAc(b1-4)[Fuc(a1-6)]GlcNAc
# Outline: as §1
# [12] = biological target: Gal(b1-4)GlcNAc(b1-3)Gal(b1-4)GlcNAc(b1-3)[Gal(b1-4)GlcNAc(b1-3)Gal(b1-4)GlcNAc(b1-6)]GalNAc
# Outline: as §1
# [13] = biological target: Gal3S(b1-4)[Fuc(a1-3)]GlcNAc6S
# Outline: as §1
# [14] = biological target: GalNAc(b1-4)GlcNAc(b1-2)Man(a1-3)[GalNAc(b1-4)GlcNAc(b1-2)Man(a1-6)]Man(b1-4)GlcNAc(b1-4)GlcNAc
# Outline: as §1
# [15] = biological target: GalNAc(b1-4)GlcNAc(b1-3)GalNAc(b1-4)GlcNAc
# Outline: as §1
# [16] = biological target: Glc(a1-6)Glc(a1-6)Glc(a1-6)Glc
# Outline: as §1
# [17] = biological target: GlcNAc(b1-3)Gal(b1-4)GlcNAc(b1-3)Gal(b1-4)GlcNAc(b1-3)Gal(b1-4)GlcNAc(b1-3)Gal(b1-4)GlcNAc(b1-2)Man(a1-3)[GlcNAc(b1-3)Gal(b1-4)GlcNAc(b1-3)Gal(b1-4)GlcNAc(b1-3)Gal(b1-4)GlcNAc(b1-3)Gal(b1-4)GlcNAc(b1-2)Man(a1-6)]Man(b1-4)GlcNAc(b1-4)[Fuc(a1-6)]GlcNAc
# Outline: as §1
# [18] = biological target: GlcNAc(b1-3)Gal(b1-4)GlcNAc(b1-3)GalNAc
# Outline: as §1
# GlcNAc(b1-3)GalNAc = biological target: GlcNAc(b1-3)GalNAc
# Outline: as §1
# GlcNAc(b1-3)Man = biological target: GlcNAc(b1-3)Man
# Outline: as §1
# [19] = biological target: GlcNAc(b1-3)[GlcNAc(b1-4)][GlcNAc(b1-6)]GlcNAc
# Outline: as §1
# Kdn(a2-6)Gal(b1-4)GlcNAc = biological target: Kdn(a2-6)Gal(b1-4)GlcNAc
# Outline: as §1
# [20] = biological target: Man(a1-2)Man(a1-6)[Man(a1-3)]Man(a1-6)[Man(a1-2)Man(a1-2)Man(a1-3)]Man
# Outline: as §1
# [21] = biological target: Man(a1-2)Man(a1-6)[Man(a1-3)]Man(a1-6)[Man(a1-2)Man(a1-2)Man(a1-3)]Man(b1-4)GlcNAc(b1-4)GlcNAc
# Outline: as §1
# [22] = biological target: Man(a1-3)[Man(a1-6)]Man(a1-6)[Man(a1-2)Man(a1-3)]Man(b1-4)GlcNAc(b1-4)GlcNAc
# Outline: as §1
# [23] = biological target: Man(a1-3)[Man(a1-6)]Man(a1-6)[Man(a1-3)]Man
# Outline: as §1
# [24] = biological target: Neu5Ac(a2-3)Gal(b1-3)GlcNAc
# Outline: as §1
# [25] = biological target: Neu5Ac(a2-3)Gal(b1-3)GlcNAc(b1-2)Man
# Outline: as §1
# [26] = biological target: Neu5Ac(a2-3)Gal(b1-4)GlcNAc(b1-2)Man(a1-3)[Neu5Ac(a2-3)Gal(b1-4)GlcNAc(b1-2)Man(a1-6)]Man(b1-4)GlcNAc(b1-4)GlcNAc
# Outline: as §1
# [27] = biological target: Neu5Ac(a2-3)Gal(b1-4)GlcNAc(b1-2)[Neu5Ac(a2-3)Gal(b1-4)GlcNAc(b1-6)]Man(a1-6)[Neu5Ac(a2-3)Gal(b1-4)GlcNAc(b1-2)Man(a1-3)][GlcNAc(b1-4)]Man(b1-4)GlcNAc(b1-4)GlcNAc
# Outline: as §1
# [28] = biological target: Neu5Ac(a2-3)Gal(b1-4)GlcNAc(b1-3)GalNAc
# Outline: as §1
# [29] = biological target: Neu5Ac(a2-3)Gal(b1-4)GlcNAc(b1-3)[Neu5Ac(a2-3)Gal(b1-4)GlcNAc(b1-6)]GalNAc
# Outline: as §1
# [30] = biological target: Neu5Ac(a2-3)Gal(b1-4)GlcNAc(b1-6)[Gal(b1-3)]GalNAc
# Outline: as §1
# [31] = biological target: Neu5Ac(a2-3)Gal(b1-4)[Fuc(a1-3)]GlcNAc(b1-3)Gal
# Outline: as §1
# [32] = biological target: Neu5Ac(a2-6)Gal(b1-4)GlcNAc(b1-2)Man(a1-3)[Neu5Ac(a2-6)Gal(b1-4)GlcNAc(b1-2)Man(a1-6)]Man(b1-4)GlcNAc(b1-4)GlcNAc
# Outline: as §1
# [33] = biological target: Neu5Ac(a2-6)Gal(b1-4)GlcNAc(b1-3)Gal(b1-4)GlcNAc(b1-3)Gal(b1-4)GlcNAc(b1-2)Man(a1-3)[Neu5Ac(a2-6)Gal(b1-4)GlcNAc(b1-3)Gal(b1-4)GlcNAc(b1-3)Gal(b1-4)GlcNAc(b1-2)Man(a1-6)]GalNAc
# Outline: as §1
# [34] = biological target: Neu5Ac(a2-6)Gal(b1-4)GlcNAc(b1-3)Gal(b1-4)GlcNAc(b1-3)GalNAc
# Outline: as §1
# [35] = biological target: Neu5Ac(a2-6)Gal(b1-4)GlcNAc(b1-3)Gal(b1-4)[Fuc(a1-3)]GlcNAc(b1-3)Gal(b1-4)[Fuc(a1-3)]GlcNAc
# Outline: as §1
# Neu5Ac(b2-6)GalNAc = biological target: Neu5Ac(b2-6)GalNAc
# Outline: as §1
# [36] = biological target: Neu5Gc(a2-8)Neu5Gc(a2-3)Gal(b1-4)GlcNAc
# Outline: as §1
binder,measurement,setting,value
Pwp7 (Candida glabrata) (protein) MGSSHHHHHHSSGLVPRGSHMASKNPVDFPNLCQYPNLDGAVAGFDTEIYNADPSILINFSLWPILQFPKEWHKTIGRAITTQTNFKLPASDTTLFGVSIPTQNILIEFRGYFIPPKSGTYTFALYLTDDGSAMFLGNDAAFPCGNITSWSNPTNDQVSVSDYDPKKKTLTVYMVAGVAYPLRIAYYNREKGGSLTASFVDPDGLTHSDWNGYIWTLPSCDNCKYS,glycan array binding signal (z-score),[1],-0.017
same,glycan array binding signal (z-score),[2],-0.614
same,glycan array binding signal (z-score),Fuc(a1-2)Gal(b1-4)Glc,-0.416
same,glycan array binding signal (z-score),[3],-0.218
same,glycan array binding signal (z-score),[4],0.673
same,glycan array binding signal (z-score),[5],2.63
same,glycan array binding signal (z-score),[6],-0.531
same,glycan array binding signal (z-score),[7],-0.313
same,glycan array binding signal (z-score),Gal(b1-3)Gal(b1-4)GlcNAc,-0.059
same,glycan array binding signal (z-score),[8],0.711
same,glycan array binding signal (z-score),[9],4.75
same,glycan array binding signal (z-score),[10],0.752
same,glycan array binding signal (z-score),[11],2.19
same,glycan array binding signal (z-score),[12],2.23
same,glycan array binding signal (z-score),[13],-0.723
same,glycan array binding signal (z-score),[14],2.13
same,glycan array binding signal (z-score),[15],-0.44
same,glycan array binding signal (z-score),[16],1.4
same,glycan array binding signal (z-score),[17],2.91
same,glycan array binding signal (z-score),[18],2.79
same,glycan array binding signal (z-score),GlcNAc(b1-3)GalNAc,-0.079
same,glycan array binding signal (z-score),GlcNAc(b1-3)Man,-0.272
same,glycan array binding signal (z-score),[19],-1.58
same,glycan array binding signal (z-score),Kdn(a2-6)Gal(b1-4)GlcNAc,-0.857
same,glycan array binding signal (z-score),[20],-0.467
same,glycan array binding signal (z-score),[21],-0.429
same,glycan array binding signal (z-score),[22],-0.076
same,glycan array binding signal (z-score),[23],2.11
same,glycan array binding signal (z-score),[24],-0.487
same,glycan array binding signal (z-score),[25],0.574
same,glycan array binding signal (z-score),[26],0.472
same,glycan array binding signal (z-score),[27],10.8
same,glycan array binding signal (z-score),[28],-0.11
same,glycan array binding signal (z-score),[29],2.25
same,glycan array binding signal (z-score),[30],-0.55
same,glycan array binding signal (z-score),[31],-0.216
same,glycan array binding signal (z-score),[32],0.696
same,glycan array binding signal (z-score),[33],3.78
same,glycan array binding signal (z-score),[34],0.805
same,glycan array binding signal (z-score),[35],-0.43
same,glycan array binding signal (z-score),Neu5Ac(b2-6)GalNAc,-0.387
same,glycan array binding signal (z-score),[36],-0.224
